Data on 41 molecules can be found in PubChem BioAssay (EPA / NIEHS).

A short description of assay [1]: TOX21_p53_BLA_p2_viability: Viability Assessment in the Tox21 HCT-116 p53 Agonism Beta-lactamase Assay, Phase 2 (AID 2283591).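 Note: compound exposure lasted 16 h at 37 °C; actives lower the ATP signal meaning cytotoxicity.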 An outline of the steps: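 HCT-116 p53-bla cells (4000/well) rested 5 h at 37C, then received compounds in DMSO (217-fold dilution) for 16 h at 37C, 5% CO2. After the CCF4 read, CellTiter-Glo was added; ATP luminescence was read after 30 min at room temperature.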

In assay [2] the target is Cellular tumor antigen p53 (Homo sapiens) (UniProt P04637). The assay can be described thus: TOX21_p53_BLA_p2_ratio: Tox21 HCT-116 p53 Agonism Beta-lactamase Assay, Ratio, Phase 2 (AID 2283592). An outline of the steps:
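Plated HCT116 p53-bla cells (4000/well) received compound after 5 h, then 16 h at 37C/5% CO2. CCF4-AM added, 2 h RT. Ratio of 460 to 530 nm emission taken as the p53 reporter signal.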

Assay [3] has the same target. The assay can be described thus: TOX21_p53_BLA_p3_ratio: Tox21 HCT-116 p53 Agonism Beta-lactamase Assay, Ratio, Phase 3 (AID 2283596). An outline of the steps:
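Cells were seeded at 4000/well, rested 5 h at 37C, then dosed with DMSO compound solutions (217-fold dilution) for 16 h. CCF4-AM substrate was loaded for 2 h at room temperature, and the 460/530 nm emission ratio was fitted for gain of signal versus DMSO.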

Assay [4] shares this target. The assay can be described thus: TOX21_p53_BLA_p5_ratio: Tox21 HCT-116 p53 Agonism Beta-lactamase Assay, Ratio, Phase 5 (AID 2283599). An outline of the steps: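 HCT-116 cells carrying a p53-inducible beta-lactamase reporter were seeded at 4000 cells/well and dosed after 5 h with compound in DMSO (217-fold dilution). After 16 h at 37C, CCF4-AM substrate was added for 2 h, and the 460/530 nm emission ratio was scored as gain-of-signal versus DMSO.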

The nature of assay [5]: TOX21_p53_BLA_p5_viability: Viability Assessment in the Tox21 HCT-116 p53 Agonism Beta-lactamase Assay, Phase 5 (AID 2283600). An outline of the steps: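 Workflow: seed 4000 cells per well, wait 5 h, add compounds (DMSO, 217-fold dilution), incubate 16 h, load CCF4-AM 2 h, add CellTiter-Glo, read luminescence after 30 min.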
Assay [6] in a line: TOX21_p53_BLA_p4_viability: Viability Assessment in the Tox21 HCT-116 p53 Agonism Beta-lactamase Assay, Phase 4 (AID 2283597).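 Note: hits lower the luminescence signal meaning cytotoxicity.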 An outline of the steps:
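Readout: ATP luminescence (CellTiter-Glo), measured 30 min after reagent addition at RT. The reagent followed a 2 h CCF4-AM incubation, and the cells had been exposed to compound for 16 h at 37C.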

For assay [7], the target named is Cellular tumor antigen p53 (Homo sapiens) (UniProt P04637). The assay can be described thus: TOX21_p53_BLA_p4_ratio: Tox21 HCT-116 p53 Agonism Beta-lactamase Assay, Ratio, Phase 4 (AID 2283601). An outline of the steps: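 HCT116 cells carrying an inducible beta-lactamase reporter were plated at 4000 cells/well, rested 5 h, then exposed to compounds in DMSO (217-fold dilution) for 16 h at 37C. CCF4-AM substrate was loaded 2 h at room temperature; 460/530 nm emission ratio scored gain-of-signal versus DMSO.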
Sequence of Cellular tumor antigen p53 (Homo sapiens) (P04637 whole entry, looked up): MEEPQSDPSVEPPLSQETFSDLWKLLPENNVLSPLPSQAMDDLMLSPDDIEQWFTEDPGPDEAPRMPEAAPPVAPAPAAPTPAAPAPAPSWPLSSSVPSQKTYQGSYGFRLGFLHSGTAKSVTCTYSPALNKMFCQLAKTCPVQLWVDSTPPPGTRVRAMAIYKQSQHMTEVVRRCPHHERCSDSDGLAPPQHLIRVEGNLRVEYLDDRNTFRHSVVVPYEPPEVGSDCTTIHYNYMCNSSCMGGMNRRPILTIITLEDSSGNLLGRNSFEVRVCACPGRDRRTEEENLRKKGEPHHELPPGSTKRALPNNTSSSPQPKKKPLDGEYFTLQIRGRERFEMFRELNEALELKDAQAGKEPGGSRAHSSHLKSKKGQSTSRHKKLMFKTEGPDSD

Inconclusive results are not listed. Active and inactive are the calls of the source. Rule for the calls: active = hit-call score of the fitted dose curve at least 0.9, where 1 is the maximum; inconclusive = response in the unintended direction; inactive = score below 0.9.

Turning to `CC=CC(=O)CC`, the molecule was called inactive in assay [1], in assay [2], in assay [3], in assay [4] and in assay [5].

As for `CN[C@H](CC(C)C)C(=O)N[C@H]1C(=O)N[C@@H](CC(N)=O)C(=O)N[C@H]2C(=O)N[C@H]3C(=O)N[C@H](C(=O)N[C@H](C(=O)O)c4cc(O)cc(O)c4-c4cc3ccc4O)[C@H](O)c3ccc(c(Cl)c3)Oc3cc2cc(c3O[C@@H]2O[C@H](CO)[C@@H](O)[C@H](O)[C@H]2O[C@H]2C[C@](C)(N)[C@H](O)[C@H](C)O2)Oc2ccc(cc2Cl)[C@H]1O`, the call in assay [1], in assay [2], in assay [3], in assay [6], in assay [5] and in assay [7] was inactive.

Turning to `C[C@@H]1O[C@@H](OC[C@H]2O[C@@H](Oc3c(-c4ccc(OCCO)c(OCCO)c4)oc4cc(OCCO)cc(O)c4c3=O)[C@H](O)[C@@H](O)[C@@H]2O)[C@H](O)[C@H](O)[C@H]1O`, the outcome in assay [1], in assay [2], in assay [3], in assay [6] and in assay [7] was inactive.

Take `Nc1ccc(S(=O)(=O)Nc2ccnn2-c2ccccc2)cc1`: the molecule was classed as inactive in assay [1], in assay [2], in assay [3], in assay [6] and in assay [7].

Consider `CCCCC(=O)O[C@H]1CC[C@H]2[C@@H]3CCc4cc(O)ccc4[C@H]3CC[C@]12C`, for which the outcome in assay [1], in assay [2], in assay [3], in assay [6] and in assay [7] was inactive.

With `O=c1[nH]c2cc(C(F)(F)F)c(N3CCOCC3)cc2n(CP(=O)(O)O)c1=O`, the result in assay [1], in assay [2], in assay [3], in assay [6] and in assay [7] was inactive.

Take `C[C@@H]1C[C@H]2[C@@H]3CCC4=CC(=O)C=C[C@]4(C)[C@@]3(F)[C@@H](O)C[C@]2(C)[C@@]1(O)C(=O)COC(=O)c1cccc(S(=O)(=O)O)c1`: the molecule was called inactive in assay [1], in assay [2], in assay [3] and in assay [4].

As to `CCCN(CCC)CCc1cccc2c1CC(=O)N2`, the result in assay [1], in assay [2], in assay [3], in assay [4] and in assay [5] was inactive.

Turning to `CCCCC(=O)O[C@]1(C(=O)CO)[C@H](C)C[C@H]2[C@@H]3CCC4=CC(=O)C=C[C@]4(C)[C@@]3(F)[C@@H](O)C[C@@]21C`, the molecule was called inactive in assay [1], in assay [2], in assay [3], in assay [6], in assay [5] and in assay [7].

Regarding `O=C(O)c1ccccc1OP(=O)(O)O`, the call in assay [1], in assay [2], in assay [3], in assay [6] and in assay [7] was inactive.

For the molecule `CNCCc1ccccn1`, the call in assay [1], in assay [2], in assay [3], in assay [6], in assay [5] and in assay [7] was inactive.

On to `COc1ccc(C(=O)c2ccc(OC)cc2O)c(O)c1`, for which the outcome in assay [1], in assay [2], in assay [3], in assay [6] and in assay [7] was inactive.

Take `Cc1cn[nH]c1`: the result in assay [1], in assay [2], in assay [3], in assay [4] and in assay [5] was inactive.

In the case of `COS(=O)(=O)C(F)(F)F`, the molecule was classed as inactive in assay [1], in assay [2], in assay [3], in assay [6], in assay [5] and in assay [7].

With `COc1cc2c(c(OC)c1OC)-c1c(cc3c(c1OC)OCO3)C[C@@H](C)[C@](C)(O)C2`, the outcome in assay [1], in assay [2], in assay [3], in assay [6] and in assay [7] was inactive.

For the molecule `CCN(CC)c1ccc2c(-c3ccc(S(=O)(=O)O)cc3S(=O)(=O)[O-])c3ccc(=[N+](CC)CC)cc-3oc2c1`, the result in assay [1], in assay [2], in assay [3], in assay [6], in assay [5] and in assay [7] was inactive.

As to `CCCNC(C)C(=O)Nc1c(C)csc1C(=O)OC` (stereo unspecified), the result in assay [1], in assay [2], in assay [3], in assay [4] and in assay [5] was inactive.

With `CCCCCCCCCCCCCCCC(=O)OC[C@@H](COP(=O)([O-])OCC[N+](C)(C)C)OC(=O)CCCCCCCCCCCCCCC`, the result in assay [1], in assay [2], in assay [3], in assay [6] and in assay [7] was inactive.

For the molecule `C1CCC2OC2C1` (stereo unspecified), the call in assay [1], in assay [2], in assay [3], in assay [6], in assay [5] and in assay [7] was inactive.

As to `CC1CC(C)C(=O)C1=O` (stereo unspecified), the molecule was classed as inactive in assay [1], in assay [2], in assay [3] and in assay [4].

As for `CC[C@@H](C(=O)[C@@H](C)[C@@H](O)[C@H](C)[C@@H]1O[C@@H]([C@@H](CC)C(=O)O)CC[C@@H]1C)[C@H]1O[C@]2(C=C[C@@H](O)[C@]3(CC[C@@](C)([C@H]4CC[C@](O)(CC)[C@H](C)O4)O3)O2)[C@H](C)C[C@@H]1C`, the call in assay [1], in assay [2], in assay [3] and in assay [4] was inactive.

For `Cc1ccccc1OCC1CO1` (stereo unspecified), the molecule was called inactive in assay [1], in assay [2], in assay [3], in assay [6], in assay [5] and in assay [7].

Turning to `CC(C)(C)NCCNC(C)(C)C`, the call in assay [1], in assay [2], in assay [3], in assay [6], in assay [5] and in assay [7] was inactive.

`NCCCNCCCCNC(=O)C(O)NC(=O)CCCCCCN=C(N)N` (stereo unspecified): the call in assay [1], in assay [2], in assay [3], in assay [4], in assay [5] and in assay [7] was inactive.

As for `CC(C)[C@@H](N)C(=O)O`, the outcome in assay [1], in assay [2], in assay [3], in assay [4], in assay [5] and in assay [7] was inactive.

For `C=C(C)C1CC=C(C)C(O)C1` (stereo unspecified), the molecule was called inactive in assay [1], in assay [2], in assay [3], in assay [4], in assay [5] and in assay [7].

Consider `O=C(O)c1cccc(Cl)c1Cl`, for which the call in assay [1], in assay [2], in assay [3], in assay [4], in assay [5] and in assay [7] was inactive.

Take `CCC(=O)OC`: the result in assay [1], in assay [3], in assay [4], in assay [5] and in assay [7] was inactive. Further, the AC50 (in general, the concentration giving half of the maximal activity seen) in assay [2] was 82.7 µM (active).

For `CC(C(=O)O)c1ccc2c(c1)[nH]c1ccc(Cl)cc12` (stereo unspecified), the result in assay [1], in assay [2], in assay [3], in assay [4], in assay [5] and in assay [7] was inactive.

As to `CC[N+](C)(C)Cc1ccccc1Br`, the molecule was classed as inactive in assay [1], in assay [2], in assay [3], in assay [4], in assay [5] and in assay [7].

With `CCOC(=O)c1c[nH]c2cc(OCC(C)C)c(OCC(C)C)cc2c1=O`, the result in assay [1], in assay [2], in assay [3], in assay [4], in assay [5] and in assay [7] was inactive.

As to `Nc1cc(=O)[nH]c(N)n1`, the molecule was called inactive in assay [1], in assay [2], in assay [3], in assay [4], in assay [5] and in assay [7].

Regarding `O=[N+]([O-])c1ccccc1Nc1ccccc1`, the molecule was classed as inactive in assay [1], in assay [2], in assay [3], in assay [4], in assay [5] and in assay [7].

Take `CN(C)CCn1nnnc1SCC1=C(C(=O)O)N2C(=O)[C@@H](NC(=O)Cc3csc(N)n3)[C@H]2SC1`: the molecule was called inactive in assay [1], in assay [2], in assay [3], in assay [4], in assay [5] and in assay [7].

On to `CCCCC`, for which the result in assay [1], in assay [2], in assay [3], in assay [4], in assay [5] and in assay [7] was inactive.

In the case of `C[S+](CC[C@H](N)C(=O)O)C[C@H]1O[C@@H](n2cnc3c(N)ncnc32)[C@H](O)[C@@H]1O` (stereo partly specified), the molecule was classed as inactive in assay [1], in assay [2], in assay [3], in assay [4], in assay [5] and in assay [7].

Regarding `C#CCN(C)CCCOc1ccc(Cl)cc1Cl`, the molecule was called inactive in assay [1], in assay [2], in assay [3], in assay [4], in assay [5] and in assay [7].

Consider `NS(=O)(=O)c1cc(Cl)c(Cl)c(S(N)(=O)=O)c1`, for which the molecule was classed as inactive in assay [1], in assay [2], in assay [3], in assay [4] and in assay [5].

`COc1cc(NS(=O)(=O)c2ccc(N)cc2)ncn1`: the molecule was classed as inactive in assay [1], in assay [2], in assay [3], in assay [4], in assay [5] and in assay [7].

With `CO[C@H]1C[C@H](O[C@H]2[C@H](C)[C@@H](O[C@@H]3O[C@H](C)C[C@H](N(C)C)[C@H]3O)[C@@H](C)C[C@]3(CO3)C(=O)[C@H](C)[C@@H](O)[C@@H](C)[C@@H](C)OC(=O)[C@@H]2C)O[C@@H](C)[C@@H]1O`, the outcome in assay [1], in assay [2], in assay [3], in assay [4] and in assay [5] was inactive.

`O=C(O)c1cc(O)c2c(c1)[C@H]([C@H]1c3cc(C(=O)O)cc(O)c3C(=O)c3c(O[C@@H]4O[C@H](CO)[C@@H](O)[C@H](O)[C@H]4O)cccc31)c1cccc(O[C@@H]3O[C@H](CO)[C@@H](O)[C@H](O)[C@H]3O)c1C2=O`: the outcome in assay [1], in assay [2], in assay [3], in assay [4], in assay [5] and in assay [7] was inactive.
